Results: PMC7826789 (International Journal of Molecular Sciences, 2021)

Tests used:
Details in all cases: Compound Concentration (nM):1000
[1] = tested on: MET(Y1235D)
[2] = tested on: MET
[3] = tested on: T1, MINK
T1 construct: gene MINK1

[4] = tested on: T2, MKK7
T2 construct: gene MAP2K7

[5] = tested on: MKNK1
[6] = tested on: MKNK2
[7] = tested on: T3, MLCK
T3 construct: gene MYLK3

[8] = tested on: T4, MLK1
T4 construct: gene MAP3K9

[9] = tested on: T5, MLK2
T5 construct: gene MAP3K10

[10] = tested on: T6, MLK3
T6 construct: gene MAP3K11

[11] = tested on: T7, MRCKA
T7 construct: gene CDC42BPA

[12] = tested on: T8, MRCKB
T8 construct: gene CDC42BPB

[13] = tested on: MST1R
[14] = tested on: T9, MST1
T9 construct: gene STK4

[15] = tested on: T10, MST2
T10 construct: gene STK3

[16] = tested on: T11, MST3
T11 construct: gene STK24

[17] = tested on: MST4
[18] = tested on: MTOR
[19] = tested on: MUSK
[20] = tested on: MYLK2
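Also: KINOMEscan scanMAX binding as percent activity remaining versus control; lower means stronger binding.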

SMILES | Percent Control [1] [%] | Percent Control [2] [%] | Percent Control [3] [%] | Percent Control [4] [%] | Percent Control [5] [%] | Percent Control [6] [%] | Percent Control [7] [%] | Percent Control [8] [%] | Percent Control [9] [%] | Percent Control [10] [%] | Percent Control [11] [%] | Percent Control [12] [%] | Percent Control [13] [%] | Percent Control [14] [%] | Percent Control [15] [%] | Percent Control [16] [%] | Percent Control [17] [%] | Percent Control [18] [%] | Percent Control [19] [%] | Percent Control [20] [%]
COc1cc2ncn(-c3cc(O[C@H](C)c4ccccc4Cl)c(C(N)=O)s3)c2cc1OC [GSK237701A] | 71 | 78 | 55 | 97 | 73 | 77 | 97 | 64 | 95 | 92 | 89 | 96 | 94 | 43 | 0 | 93 | 91 | 100 | 89 | 45
C[C@@H](Oc1cc(-n2cnc3ccc(OC4CCN(C)CC4)cc32)sc1C(N)=O)c1ccccc1Cl [GSK579289A] | 98 | 58 | 75 | 78 | 71 | 60 | 72 | 39 | 86 | 100 | 100 | 88 | 100 | 77 | 24 | 84 | 59 | 95 | 85 | 48
CC1=C(C(=O)Nc2ccc3[nH]ncc3c2)C(c2ccc3ccccc3c2)CC(=O)N1 (centres unmarked) [GSK270822A] | 87 | 47 | 87 | 75 | 75 | 73 | 92 | 68 | 100 | 76 | 100 | 85 | 46 | 93 | 73 | 90 | 53 | 100 | 95 | 100
CC1=C(C(=O)Nc2ccc3[nH]ncc3c2)C(c2ccc(Cl)c(Cl)c2)CC(=O)N1 (centres unmarked) [GSK299115A] | 97 | 97 | 69 | 90 | 81 | 66 | 99 | 70 | 86 | 97 | 100 | 75 | 91 | 90 | 94 | 70 | 66 | 100 | 100 | 100
COc1cccc(-n2ncc3c(N/N=C/c4ccncc4)ncnc32)c1 [GW784752X] | 94 | 91 | 67 | 100 | 47 | 59 | 98 | 100 | 73 | 100 | 100 | 100 | 100 | 100 | 100 | 93 | 74 | 100 | 100 | 91
C/C(Nc1ccc(S(N)(=O)=O)cc1)=C1/C(=O)Nc2ccccc21 [GW335962X] | 100 | 72 | 2.8 | 91 | 74 | 100 | 69 | 77 | 75 | 98 | 100 | 92 | 100 | 82 | 100 | 27 | 8.4 | 96 | 100 | 100
Cl.O=C(Nc1ccc(Oc2ccc3[nH]c(NC(=O)c4ccco4)nc3c2)cc1)Nc1cc(C(F)(F)F)ccc1F [GW683134A] | 6.6 | 17 | 99 | 100 | 48 | 12 | 100 | 64 | 82 | 67 | 94 | 89 | 100 | 100 | 100 | 100 | 87 | 100 | 5.6 | 38
CC(C)COC(=O)c1ccc2c(c1)/C(=C/Nc1ccc(S(N)(=O)=O)cc1)C(=O)N2 [GW416981X] | 94 | 100 | 37 | 100 | 100 | 100 | 100 | 100 | 96 | 100 | 100 | 100 | 100 | 100 | 1.1 | 98 | 31 | 100 | 100 | 100
COc1ccc2[nH]c3c4[nH]c5ccc(OC)cc5c4c4c(c3c2c1)C(=O)NC4=O [GW296115X] | 76 | 78 | 1.7 | 88 | 92 | 54 | 16 | 2.2 | 83 | 5.6 | 76 | 89 | 93 | 100 | 82 | 76 | 85 | 100 | 83 | 82
CN1CCN(C(=O)c2ccc(NC(=O)Nc3ccc(N(C)c4ccnc(Nc5ccc(CS(C)(=O)=O)cc5)n4)cc3)cc2)CC1.Cl [GW830263A] | 4.4 | 8.8 | 18 | 95 | 65 | 4.2 | 86 | 86 | 82 | 91 | 89 | 86 | 41 | 96 | 16 | 47 | 11 | 100 | 11 | 36
